From PubChem BioAssay
A selection: hits, their analogues and other compounds. The true share with any hit is near 8%.
RORg inh: qHTS for inhibitors of ROR gamma transcriptional activity. Drosophila S2 Gal4-RORgamma UAS-luciferase reporter, 20 h. Potency, µM (series often up to 53.6 µM), most hits filed as inhibitors. 5.4% of 310,000 active. AID 2551, 2010; further: nearly all actives have a fitted effect of over 60% in size
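Compounds are pin-transferred onto Drosophila Schneider cells expressing a copper-inducible Gal4–ROR gamma transactivation domain fusion. After 1 hr, copper sulfate is added to 700 uM final; luciferase is read 20 hr later.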
ELG1 repair inh: qHTS screen for small molecules that inhibit ELG1-dependent DNA repair in human embryonic kidney (HEK293T) cells expressing luciferase-tagged ELG1; Potency, µM (series often up to 46.1 µM), usual class: inhibitors; 2.3% of 330,000 active; HEK293T ELG1-luciferase reporter, luminescence, 16 h; DNA damage induced by 5-fluorouridine; further: nearly all actives have a fitted effect of over 55% in size
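In this reporter screen, reduction of luminescence relative to DMSO vehicle indicated activity. Compounds and 5-fluorouridine were added together to 2,000 cells per well, incubated for 16 hr at 37 °C, then developed with ONE-Glo.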
Gal4-VP16 FLuc: VP16 counterscreen qHTS for inhibitors of ROR gamma transcriptional activity; Drosophila S2 Gal4-VP16 UAS-luciferase, luminescence, 20 h; Potency, µM (doses to about 53.6 µM), actives largely listed as inhibitors; 3.5% of 310,000 active; AID 2546, 2010;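 further: Gal4-VP16 expression switched on by copper sulfate through the metallothionein promoter; nearly all actives have a fitted effect of over 50% in size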
Coupling enz: qHTS Assay for Inhibitors of Fructose-1,6-bisphosphate Aldolase from Giardia Lamblia: Coupling assay counterscreen | AID 2472, 2010 | coupling enzyme system counterscreen, AmpLite Red fluorescence | activity change, negative = inhibition, % at 58.2 µM, hits read low | 0.67% of 290,000 active; in the data active means activity change below about -30%
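Activity here indicates interference with the coupling reaction, not aldolase inhibition. Compounds at 57.5 uM final met coupling enzymes for 10 min at RT; substrate and AmpLite Red detection followed, with a 525/598 nm fluorescence read after 20 min.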
TSHR antagonist: Antagonists of the Thyroid Stimulating Hormone Receptor: HTS campaign; Thyrotropin receptor (Homo sapiens), P16473; TSHR-expressing cells, TSH-stimulated cAMP HTRF, 2 h; stronger effect = lower value; activity change, negative = inhibition, % at 11.5 µM; 0.2% of 330,000 active; AID 504810, 2011;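 active means activity change below a set negative limit, meaning inhibition stronger than a set level, cut at about -70% in these data; inconclusive means activity change between two set negative limits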
Target sequence (P16473 whole entry, looked up): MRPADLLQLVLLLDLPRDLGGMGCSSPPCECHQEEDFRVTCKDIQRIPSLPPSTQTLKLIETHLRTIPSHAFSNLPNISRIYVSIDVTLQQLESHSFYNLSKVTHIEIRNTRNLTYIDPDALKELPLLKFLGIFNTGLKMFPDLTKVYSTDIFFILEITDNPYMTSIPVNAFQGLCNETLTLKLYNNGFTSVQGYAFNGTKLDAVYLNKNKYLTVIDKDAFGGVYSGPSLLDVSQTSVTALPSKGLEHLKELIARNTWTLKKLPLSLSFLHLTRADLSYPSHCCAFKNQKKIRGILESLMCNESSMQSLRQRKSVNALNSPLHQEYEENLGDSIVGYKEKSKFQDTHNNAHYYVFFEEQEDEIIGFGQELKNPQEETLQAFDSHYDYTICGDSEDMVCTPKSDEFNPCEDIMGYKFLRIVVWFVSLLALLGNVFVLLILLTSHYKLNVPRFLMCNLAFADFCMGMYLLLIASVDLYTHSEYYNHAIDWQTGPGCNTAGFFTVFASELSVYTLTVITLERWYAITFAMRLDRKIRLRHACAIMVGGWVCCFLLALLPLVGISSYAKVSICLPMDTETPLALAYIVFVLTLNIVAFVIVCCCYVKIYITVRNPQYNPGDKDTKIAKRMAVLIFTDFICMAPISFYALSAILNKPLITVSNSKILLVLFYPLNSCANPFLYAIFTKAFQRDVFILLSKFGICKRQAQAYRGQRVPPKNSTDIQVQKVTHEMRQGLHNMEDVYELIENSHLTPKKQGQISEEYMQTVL
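Competitive HTRF cAMP read-out (cryptate anti-cAMP antibody, cAMP-d2; 30 min, room temperature) in freshly harvested TSHR cells. Compounds added before TSH at EC80 (4nM final), followed by 2 hours' incubation at 37 deg C.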
Large screens that a line does not name were inactive. Unless noted, the call rests on the fitted dose curve; in most records, active means well fitted curve in the direction sought with a large enough effect; inconclusive means small, poorly fitted or top-dose-only effect, or another doubt; inactive means no such curve, though single readings can be large; an effect the other way counts as inactive or inconclusive.

O=C(c1cccc(F)c1)N1CCC2(CC1)CCN(c1cccc(-c3ccccc3)c1)CC2	none (no result: ELG1 repair inh, TSHR antagonist)
CCn1cc(C(=O)NCCCOC)c(=O)c2cc(S(=O)(=O)N3CCCC3)ccc21	none (no result: Coupling enz)
O=C(Nc1nc2ccccc2[nH]1)C1CCCC1	RORg inh 7.1µM, ELG1 repair inh inconclusive, Gal4-VP16 FLuc inconclusive
Cc1cccc(Nc2nnc(SCc3cc(=O)n4cc(C)ccc4n3)s2)c1	RORg inh inconclusive, ELG1 repair inh inconclusive
COc1ccc(N(C(=O)Cn2nnc3ccccc32)C(C(=O)NCc2ccco2)c2ccncc2)cc1 (stereo unspecified)	none
O=C(/C(N=Nc1cccc([N+](=O)[O-])c1)=C(/O)c1ccc(Br)cc1)C(F)(F)F	RORg inh 7.9µM, ELG1 repair inh inconclusive, Gal4-VP16 FLuc 4.5µM, TSHR antagonist inconclusive
CC(C)NC(=S)NNc1nc2ccccc2s1	RORg inh 2.51µM, Gal4-VP16 FLuc 3.98µM
CCOC(=O)C1=C(C)NC(=S)NC1C (stereo unspecified)	RORg inh inconclusive
CCn1c(CSc2nc3ccccc3[nH]2)n[nH]c1=S	RORg inh inconclusive
Fc1cc(F)c(C2SCCN2C(=S)Nc2cccc(C(F)(F)F)c2)c(F)c1 (stereo unspecified)	RORg inh inconclusive, ELG1 repair inh inconclusive, Gal4-VP16 FLuc inconclusive, TSHR antagonist -72
COc1cc2[nH]c(=S)nc(NCc3cccnc3)c2cc1OC	ELG1 repair inh inconclusive
Cc1cc(C)nc(N2N=C(C(F)(F)F)CC2=O)n1	none
CCOC(=O)c1cc(-c2ccccc2)sc1NC(=O)C(C)Sc1nnc(N)s1 (stereo unspecified)	ELG1 repair inh 23µM, Gal4-VP16 FLuc inconclusive
CCOc1cc(NC(C)=O)ccc1C(=O)OC	none (no result: ELG1 repair inh, TSHR antagonist)
Clc1ccccc1OCCCn1ccnc1	none
Cc1ccsc1/C=N/NC(=O)c1ccc([N+](=O)[O-])cc1	RORg inh 1µM, Gal4-VP16 FLuc 4.47µM
CCNS(=O)(=O)c1ccc(CCC(=O)NCc2ccc3c(c2)OCO3)cc1	none (no result: RORg inh, Gal4-VP16 FLuc)
Cc1cc2c(cc(C(=O)OC(C(=O)NCc3ccco3)C(C)C)n2C)o1 (stereo unspecified)	ELG1 repair inh 23µM
O=C1C(Cl)=C(NC2CCc3ccccc32)C(=O)c2ncccc21 (stereo unspecified)	RORg inh 4.47µM, Gal4-VP16 FLuc 4.47µM (no result: ELG1 repair inh, TSHR antagonist)
COc1ccc(N2CC(C(=O)Nc3ccccc3C(=O)NC3CC3)CC2=O)cc1 (stereo unspecified)	none
CC(C)(C)C(=O)Nc1cc(C(F)(F)F)ccc1N1CCOCC1	RORg inh inconclusive, ELG1 repair inh inconclusive
Cc1ccc(-c2csc(NC(=S)NC(=O)c3cccs3)n2)cc1	RORg inh 2µM
CCOC(=O)c1c(N)sc(C(=O)Nc2ccc3c(c2)OCO3)c1C	RORg inh inconclusive, ELG1 repair inh inconclusive, Gal4-VP16 FLuc 5.6µM
CC(C)(C)c1ccc(C(=O)O/N=C(\N)c2ccccc2)cc1	RORg inh 1.1µM, ELG1 repair inh inconclusive, Gal4-VP16 FLuc 6.3µM
CCOc1ccccc1N(CC)C(=O)c1nn(C)c2c1CSc1ccccc1-2	ELG1 repair inh 9.2µM
CC(C)CCNS(=O)(=O)c1cc2c3c(c1)CCN3C(=O)CC2	ELG1 repair inh inconclusive
COC(=O)c1ccc(COc2cccc3c2OC(C)(C)C3)cc1	RORg inh inconclusive (no result: Coupling enz)
COc1ccc(/C=C/C(=O)Nc2cc(C)nn2-c2nc3ccccc3[nH]2)cc1	RORg inh 1.78µM, ELG1 repair inh inconclusive, Gal4-VP16 FLuc 2.51µM
COc1ccc(NC(=O)CN(Cc2ccccc2)Cc2ccccc2)cc1S(N)(=O)=O	RORg inh inconclusive
COc1ccccc1-c1c(C)nn2c(N3CCCCCC3)cc(C)nc12	RORg inh 16µM, ELG1 repair inh 23µM, Gal4-VP16 FLuc 20µM
